In article PMC9838217, “Structure of SALL4 zinc finger domain reveals link between AT-rich DNA binding and Okihiro syndrome”:
Residue numbers refer to the chain shown, from its start.

Key:
[1] = target: T1, SALL4 ZFC4 R900W (HT-SELEX) (Mus musculus, UniProt Q8BX22 870-940, R900W); assay: HT-SELEX; high values mean tight binding; settings: protein: recombinant; vector His6-GST; dsDNA, one strand shown
T1 sequence: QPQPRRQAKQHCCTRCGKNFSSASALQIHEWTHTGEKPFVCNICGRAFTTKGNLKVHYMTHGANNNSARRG
Procedure, shortened: (§1)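 In triplicate selections of up to 6 cycles, purified recombinant mouse SALL4 zinc finger cluster 4 (residues 870–940, 1 µg) was incubated 10 min at room temperature with library DNA (1.5 µg, then 200 ng) in 100 µl of 10 mM Tris–HCl pH 7.5, 50 mM NaCl, poly(dI-dC) and DTT, and complexes were captured on Ni2+ beads, washed and PCR-amplified. Sequencing was done on MiSeq with scanning for 6-mers. The binding signal is each canonical k-mer's read fraction, reported as fold change against the initial random library.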

[2] = target: T2, SALL4 ZFC4 G921D (HT-SELEX) (Mus musculus, UniProt Q8BX22 870-940, G921D); assay: HT-SELEX; high values mean tight binding; settings: protein: recombinant; vector His6-GST; dsDNA, one strand shown
T2 sequence: T1 sequence with W31R, G52D
Procedure, shortened: as §1

| Sequence | binding signal [1] [fold-change vs cycle 0] | binding signal [2] [fold-change vs cycle 0] |
| --- | --- | --- |
| GCTGCC | 0.109 ± 0.0113 | 0.217 ± 0.0947 |
| GCCACA | 0.251 ± 0.0128 | 0.391 ± 0.0588 |
| CCGGTC | 0.202 ± 0.0231 | 0.315 ± 0.0731 |
| ATTCTC | 1.55 ± 0.0853 | 1.41 ± 0.126 |
| GCTGGA | 0.37 ± 0.0454 | 0.484 ± 0.0925 |
| CGCGGA | 0.105 ± 0.00959 | 0.199 ± 0.0519 |
| ACAGGC | 0.338 ± 0.0213 | 0.472 ± 0.0921 |
| ACGGCG | 0.0768 ± 0.0155 | 0.177 ± 0.0582 |
| ACTCGC | 0.3364 ± 0.000841 | 0.463 ± 0.0712 |
| AGTCGG | 0.367 ± 0.00833 | 0.499 ± 0.0416 |
| ACGGGC | 0.131 ± 0.00526 | 0.241 ± 0.0805 |
| CCGACA | 0.311 ± 0.0211 | 0.462 ± 0.0665 |
| ACCCCC | 0.324 ± 0.0114 | 0.419 ± 0.0596 |
| CTCGGC | 0.127 ± 0.0136 | 0.231 ± 0.0599 |
| CACGGG | 0.253 ± 0.0129 | 0.366 ± 0.0584 |
| CGCACG | 0.0997 ± 0.0037 | 0.21 ± 0.071 |
| GTCGCA | 0.215 ± 0.0161 | 0.341 ± 0.0831 |
| ATGGCC | 0.263 ± 0.0192 | 0.413 ± 0.0521 |
| ACGCGC | 0.0585 ± 0.00894 | 0.159 ± 0.07 |
| ACGCCC | 0.137 ± 0.0108 | 0.25 ± 0.0577 |

| Sequence | binding signal [1] [fold-change vs cycle 0] | binding signal [2] [fold-change vs cycle 0] |
| --- | --- | --- |
| CGACAC | 0.316 ± 0.0105 | 0.48 ± 0.0742 |
| CCGGCG | 0.0367 ± 0.00313 | 0.128 ± 0.0641 |
| CCGGGA | 0.237 ± 0.0178 | 0.341 ± 0.0693 |
| CGACCA | 0.322 ± 0.0112 | 0.456 ± 0.0665 |
| CCCCCG | 0.133 ± 0.00946 | 0.239 ± 0.0586 |
| CGCCTC | 0.152 ± 0.0261 | 0.277 ± 0.0696 |
| CCCGAC | 0.183 ± 0.0155 | 0.308 ± 0.0677 |
| ACACGC | 0.297 ± 0.0275 | 0.43 ± 0.0602 |
| GTGCCA | 0.266 ± 0.0277 | 0.416 ± 0.0672 |
| ACTGCC | 0.333 ± 0.0151 | 0.469 ± 0.0726 |
| AGCCGA | 0.263 ± 0.0162 | 0.384 ± 0.065 |
| CCAGCC | 0.149 ± 0.0151 | 0.273 ± 0.0654 |
| CGGGAG | 0.27 ± 0.0161 | 0.381 ± 0.0867 |
| GGCCAA | 0.221 ± 0.00964 | 0.358 ± 0.0813 |
| AGCGAC | 0.253 ± 0.0224 | 0.41 ± 0.0789 |
| AAGCCC | 0.353 ± 0.015 | 0.475 ± 0.062 |
| CAGGCA | 0.348 ± 0.0149 | 0.477 ± 0.0613 |
| GGGACC | 0.257 ± 0.0113 | 0.386 ± 0.0917 |
| CGCCGA | 0.0711 ± 0.00229 | 0.179 ± 0.0757 |
| AGGCAC | 0.34 ± 0.0246 | 0.486 ± 0.0565 |

| Sequence | binding signal [1] [fold-change vs cycle 0] | binding signal [2] [fold-change vs cycle 0] |
| --- | --- | --- |
| AGGGCG | 0.146 ± 0.011 | 0.26 ± 0.0708 |
| GCACCA | 0.324 ± 0.0178 | 0.451 ± 0.0674 |
| GATCGC | 0.301 ± 0.0313 | 0.461 ± 0.0896 |
| CGCGTA | 0.224 ± 0.0194 | 0.34 ± 0.0644 |
| GGACCC | 0.246 ± 0.0211 | 0.387 ± 0.0656 |
| AGGCGC | 0.0722 ± 0.0162 | 0.185 ± 0.0792 |
| CGAGGC | 0.149 ± 0.0127 | 0.271 ± 0.0651 |
| CCCGAG | 0.2602 ± 0.00145 | 0.386 ± 0.0692 |
| CAATAG | 1.34 ± 0.0439 | 1.31 ± 0.0578 |
| CAGCGC | 0.0744 ± 0.00642 | 0.177 ± 0.0788 |
| GCATGC | 0.3 ± 0.0114 | 0.437 ± 0.0507 |
| CGCTGC | 0.0919 ± 0.0151 | 0.201 ± 0.0834 |
| CCGTGC | 0.143 ± 0.00796 | 0.251 ± 0.0641 |
| CCCGGC | 0.0588 ± 0.00399 | 0.151 ± 0.0654 |
| CAAGCG | 0.313 ± 0.0138 | 0.452 ± 0.0669 |
| AGGCCG | 0.104 ± 0.0123 | 0.216 ± 0.0702 |
| GACGCA | 0.263 ± 0.0079 | 0.386 ± 0.0647 |
| CGCCAG | 0.103 ± 0.00325 | 0.214 ± 0.0676 |
| CCGCGA | 0.102 ± 0.00288 | 0.221 ± 0.0689 |
| AGGCGA | 0.276 ± 0.00793 | 0.438 ± 0.0693 |
